In ChEMBL document CHEMBL1961873, “Compounds: GSK PKIS; Assays: Nanosyn kinase panel” (2012) one finds inhibition data, which are given here for six molecules.

The target of test [1] is Fibroblast growth factor receptor 4 (Homo sapiens) (UniProt P22455). As to conditions: at 1 µM.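 Note: reported figure is the averaged percent inhibition of FGFR4, from the GSK PKIS kinase screening panel.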
In test [2] the target is Tyrosine-protein kinase Fgr (Homo sapiens) (UniProt P09769). As to conditions: at 0.1 µM.
Test [3] shares this target. Conditions: at 1 µM.
The target of test [4] is Vascular endothelial growth factor receptor 1 (Homo sapiens) (UniProt P17948). Conditions: at 0.1 µM.
Test [5] shares this target. Conditions: at 1 µM.
Test [6] addresses Receptor-type tyrosine-protein kinase FLT3 (Homo sapiens) (UniProt P36888). As to conditions: at 0.1 µM.
For test [7] the target is unchanged. Conditions: at 1 µM.
For test [8], the system named is T1, Receptor-type tyrosine-protein kinase FLT3 (Homo sapiens), P36888 [D835Y].
T1 sequence (whole entry): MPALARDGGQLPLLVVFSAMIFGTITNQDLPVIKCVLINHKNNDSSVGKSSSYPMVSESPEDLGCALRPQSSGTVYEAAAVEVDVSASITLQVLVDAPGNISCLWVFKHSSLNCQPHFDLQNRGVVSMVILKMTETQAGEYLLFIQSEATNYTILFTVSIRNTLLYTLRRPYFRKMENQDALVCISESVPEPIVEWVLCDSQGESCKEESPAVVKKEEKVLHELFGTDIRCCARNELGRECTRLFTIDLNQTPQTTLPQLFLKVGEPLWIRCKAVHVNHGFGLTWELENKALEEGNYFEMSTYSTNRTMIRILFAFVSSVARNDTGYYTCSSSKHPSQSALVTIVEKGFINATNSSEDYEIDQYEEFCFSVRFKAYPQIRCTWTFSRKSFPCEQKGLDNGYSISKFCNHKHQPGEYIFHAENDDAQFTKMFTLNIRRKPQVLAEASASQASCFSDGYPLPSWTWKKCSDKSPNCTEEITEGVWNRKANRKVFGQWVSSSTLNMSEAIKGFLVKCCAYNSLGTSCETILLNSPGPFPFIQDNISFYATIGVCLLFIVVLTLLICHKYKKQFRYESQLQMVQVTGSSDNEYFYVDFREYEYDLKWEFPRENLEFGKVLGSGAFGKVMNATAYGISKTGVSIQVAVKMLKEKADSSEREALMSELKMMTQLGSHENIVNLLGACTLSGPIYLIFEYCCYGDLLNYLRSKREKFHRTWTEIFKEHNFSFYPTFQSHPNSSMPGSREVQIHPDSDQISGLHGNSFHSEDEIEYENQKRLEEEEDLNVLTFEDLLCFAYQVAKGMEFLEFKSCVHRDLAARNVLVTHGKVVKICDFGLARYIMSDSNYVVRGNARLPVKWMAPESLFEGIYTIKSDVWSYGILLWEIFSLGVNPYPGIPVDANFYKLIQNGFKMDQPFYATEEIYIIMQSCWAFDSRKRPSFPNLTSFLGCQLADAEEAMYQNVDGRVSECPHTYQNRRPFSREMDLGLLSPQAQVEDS
As to conditions: at 0.1 µM.

The target of test [9] is Non-receptor tyrosine-protein kinase TYK2 (Homo sapiens) (UniProt P29597). Conditions: at 1 µM.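 Note: values are mean percent inhibition of TYK2 kinase.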
The target in test [10] is T2, Tyrosine-protein kinase receptor TYRO3 (Homo sapiens) (UniProt Q06418).
T2 sequence (whole entry): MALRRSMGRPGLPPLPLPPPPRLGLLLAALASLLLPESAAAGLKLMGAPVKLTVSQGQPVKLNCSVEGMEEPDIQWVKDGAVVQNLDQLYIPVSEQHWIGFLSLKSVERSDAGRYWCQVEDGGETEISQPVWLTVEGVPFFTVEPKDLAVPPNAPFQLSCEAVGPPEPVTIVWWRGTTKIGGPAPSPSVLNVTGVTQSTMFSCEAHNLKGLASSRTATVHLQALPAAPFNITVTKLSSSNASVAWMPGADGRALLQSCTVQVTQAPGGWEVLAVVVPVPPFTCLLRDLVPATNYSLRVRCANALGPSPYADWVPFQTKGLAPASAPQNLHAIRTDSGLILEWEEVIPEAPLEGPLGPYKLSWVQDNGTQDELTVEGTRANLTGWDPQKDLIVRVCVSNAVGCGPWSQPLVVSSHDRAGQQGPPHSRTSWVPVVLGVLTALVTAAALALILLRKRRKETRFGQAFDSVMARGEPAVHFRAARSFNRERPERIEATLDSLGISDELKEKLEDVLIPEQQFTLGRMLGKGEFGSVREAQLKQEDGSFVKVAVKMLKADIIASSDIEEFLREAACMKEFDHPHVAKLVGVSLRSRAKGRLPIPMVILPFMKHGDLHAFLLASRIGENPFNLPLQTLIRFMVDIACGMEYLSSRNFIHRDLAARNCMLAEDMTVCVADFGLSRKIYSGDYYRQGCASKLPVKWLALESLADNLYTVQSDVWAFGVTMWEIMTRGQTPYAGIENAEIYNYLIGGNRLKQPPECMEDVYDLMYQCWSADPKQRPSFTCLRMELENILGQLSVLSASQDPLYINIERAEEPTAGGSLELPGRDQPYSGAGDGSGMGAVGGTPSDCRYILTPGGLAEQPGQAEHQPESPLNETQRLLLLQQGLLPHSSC
As to conditions: at 0.1 µM.

The target of test [11] is T2, Tyrosine-protein kinase receptor TYRO3 (Homo sapiens). As to conditions: at 1 µM.
Test [12] has as its target Tyrosine-protein kinase Yes (Homo sapiens) (UniProt P07947). As to conditions: at 0.1 µM.
For test [13] the target is unchanged. Conditions: at 1 µM.
Test [14] addresses T3, Tyrosine-protein kinase ZAP-70 (Homo sapiens) (UniProt P43403).
T3 sequence (whole entry): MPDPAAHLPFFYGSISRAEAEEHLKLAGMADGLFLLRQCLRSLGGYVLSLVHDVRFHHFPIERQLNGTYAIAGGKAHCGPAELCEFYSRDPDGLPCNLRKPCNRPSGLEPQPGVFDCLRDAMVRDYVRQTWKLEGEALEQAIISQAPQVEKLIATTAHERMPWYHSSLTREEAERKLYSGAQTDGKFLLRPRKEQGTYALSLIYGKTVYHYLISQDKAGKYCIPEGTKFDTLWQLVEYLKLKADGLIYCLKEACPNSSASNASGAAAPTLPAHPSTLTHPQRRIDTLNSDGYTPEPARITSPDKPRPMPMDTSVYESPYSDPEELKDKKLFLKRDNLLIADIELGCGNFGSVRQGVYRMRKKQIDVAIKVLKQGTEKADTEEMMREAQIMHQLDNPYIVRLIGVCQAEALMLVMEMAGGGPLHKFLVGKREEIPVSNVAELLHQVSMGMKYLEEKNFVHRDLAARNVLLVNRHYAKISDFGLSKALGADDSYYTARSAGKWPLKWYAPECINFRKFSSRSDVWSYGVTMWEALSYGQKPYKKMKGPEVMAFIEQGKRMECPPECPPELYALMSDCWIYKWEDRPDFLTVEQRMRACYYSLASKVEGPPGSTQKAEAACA
Conditions: at 0.1 µM.

For test [15], the target named is T3, Tyrosine-protein kinase ZAP-70 (Homo sapiens). As to conditions: at 1 µM.
Test [16] deals with Serine/threonine-protein kinase B-raf (Homo sapiens) (UniProt P15056). As to conditions: at 0.1 µM.
Test [17] shares this target. As to conditions: at 1 µM.
In test [18] the test system is Serine/threonine-protein kinase B-raf (Homo sapiens), P15056 [V600E]. As to conditions: at 0.1 µM.
Test [19] shares this test system. Conditions: at 1 µM.
The target of test [20] is RAF proto-oncogene serine/threonine-protein kinase (Homo sapiens) (UniProt P04049). Conditions: at 0.1 µM.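 Note: values are mean CRAF kinase inhibition from profiling of the GSK Published Kinase Inhibitor Set.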

Molecules are shown by their SMILES.

Tyrosine-protein kinase Yes (Homo sapiens), sequence (P07947 2-543 limits assumed): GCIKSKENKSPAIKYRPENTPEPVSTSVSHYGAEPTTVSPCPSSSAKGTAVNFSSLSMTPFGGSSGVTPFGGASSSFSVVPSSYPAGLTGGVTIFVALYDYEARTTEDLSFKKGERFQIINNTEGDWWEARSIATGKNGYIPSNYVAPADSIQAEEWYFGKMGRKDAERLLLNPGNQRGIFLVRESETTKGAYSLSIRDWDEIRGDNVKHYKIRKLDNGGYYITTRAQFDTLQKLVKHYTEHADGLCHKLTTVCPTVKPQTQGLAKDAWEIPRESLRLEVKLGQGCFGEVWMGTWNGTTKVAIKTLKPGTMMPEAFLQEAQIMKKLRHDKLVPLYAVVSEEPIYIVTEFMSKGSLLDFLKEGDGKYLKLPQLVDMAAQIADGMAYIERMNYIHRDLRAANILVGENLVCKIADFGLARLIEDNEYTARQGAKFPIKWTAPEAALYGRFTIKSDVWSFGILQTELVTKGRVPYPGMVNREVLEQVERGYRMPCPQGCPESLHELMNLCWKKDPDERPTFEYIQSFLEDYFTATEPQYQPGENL
Vascular endothelial growth factor receptor 1 (Homo sapiens), sequence (P17948 whole entry): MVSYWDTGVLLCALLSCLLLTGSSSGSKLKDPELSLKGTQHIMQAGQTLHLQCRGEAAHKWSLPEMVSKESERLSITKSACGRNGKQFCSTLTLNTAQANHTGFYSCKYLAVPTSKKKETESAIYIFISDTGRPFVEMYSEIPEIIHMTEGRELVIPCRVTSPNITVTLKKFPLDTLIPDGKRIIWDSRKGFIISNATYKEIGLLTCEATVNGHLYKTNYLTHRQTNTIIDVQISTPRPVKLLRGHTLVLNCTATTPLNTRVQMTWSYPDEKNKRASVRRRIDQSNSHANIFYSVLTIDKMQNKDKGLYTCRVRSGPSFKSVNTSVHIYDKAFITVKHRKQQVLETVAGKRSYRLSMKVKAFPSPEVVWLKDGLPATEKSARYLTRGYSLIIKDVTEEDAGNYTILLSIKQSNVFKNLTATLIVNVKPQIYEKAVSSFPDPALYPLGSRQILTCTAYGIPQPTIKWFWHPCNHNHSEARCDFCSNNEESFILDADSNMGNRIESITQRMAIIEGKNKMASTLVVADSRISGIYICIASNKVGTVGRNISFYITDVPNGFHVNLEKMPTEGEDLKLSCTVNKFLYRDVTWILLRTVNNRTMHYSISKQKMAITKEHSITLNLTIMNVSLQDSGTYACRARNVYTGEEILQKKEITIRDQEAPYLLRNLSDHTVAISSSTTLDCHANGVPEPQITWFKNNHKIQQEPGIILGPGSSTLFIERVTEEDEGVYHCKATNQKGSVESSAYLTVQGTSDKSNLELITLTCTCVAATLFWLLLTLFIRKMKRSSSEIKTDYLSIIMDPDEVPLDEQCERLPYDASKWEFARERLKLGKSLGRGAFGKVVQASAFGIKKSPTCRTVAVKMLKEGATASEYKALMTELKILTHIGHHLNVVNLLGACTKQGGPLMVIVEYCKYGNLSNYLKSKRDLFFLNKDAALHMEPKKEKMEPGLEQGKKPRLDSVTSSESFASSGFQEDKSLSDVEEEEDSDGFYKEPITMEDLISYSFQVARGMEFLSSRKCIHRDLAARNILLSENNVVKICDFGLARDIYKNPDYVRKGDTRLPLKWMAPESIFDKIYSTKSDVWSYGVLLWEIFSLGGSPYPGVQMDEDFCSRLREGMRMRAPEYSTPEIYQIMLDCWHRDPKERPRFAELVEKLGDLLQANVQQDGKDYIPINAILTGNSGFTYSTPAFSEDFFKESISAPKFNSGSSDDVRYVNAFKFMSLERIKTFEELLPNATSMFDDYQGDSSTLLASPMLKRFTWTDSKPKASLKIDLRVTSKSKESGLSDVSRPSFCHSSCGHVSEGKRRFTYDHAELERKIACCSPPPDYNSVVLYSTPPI
Tyrosine-protein kinase Fgr (Homo sapiens), sequence (P09769 2-529 limits assumed): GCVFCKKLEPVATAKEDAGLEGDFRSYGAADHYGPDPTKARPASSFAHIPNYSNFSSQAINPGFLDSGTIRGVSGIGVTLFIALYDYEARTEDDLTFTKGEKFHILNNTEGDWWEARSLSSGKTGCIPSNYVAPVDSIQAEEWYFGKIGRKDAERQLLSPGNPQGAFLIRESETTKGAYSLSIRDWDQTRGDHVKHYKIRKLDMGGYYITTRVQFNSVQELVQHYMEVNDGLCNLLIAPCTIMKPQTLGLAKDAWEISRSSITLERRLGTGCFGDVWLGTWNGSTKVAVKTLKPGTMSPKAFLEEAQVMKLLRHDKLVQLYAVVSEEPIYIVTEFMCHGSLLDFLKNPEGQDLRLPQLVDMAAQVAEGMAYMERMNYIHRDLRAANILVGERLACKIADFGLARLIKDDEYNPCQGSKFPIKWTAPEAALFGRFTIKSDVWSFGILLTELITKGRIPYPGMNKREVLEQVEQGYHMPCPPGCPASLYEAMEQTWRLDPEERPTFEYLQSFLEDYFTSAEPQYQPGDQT
Non-receptor tyrosine-protein kinase TYK2 (Homo sapiens), sequence (P29597 whole entry): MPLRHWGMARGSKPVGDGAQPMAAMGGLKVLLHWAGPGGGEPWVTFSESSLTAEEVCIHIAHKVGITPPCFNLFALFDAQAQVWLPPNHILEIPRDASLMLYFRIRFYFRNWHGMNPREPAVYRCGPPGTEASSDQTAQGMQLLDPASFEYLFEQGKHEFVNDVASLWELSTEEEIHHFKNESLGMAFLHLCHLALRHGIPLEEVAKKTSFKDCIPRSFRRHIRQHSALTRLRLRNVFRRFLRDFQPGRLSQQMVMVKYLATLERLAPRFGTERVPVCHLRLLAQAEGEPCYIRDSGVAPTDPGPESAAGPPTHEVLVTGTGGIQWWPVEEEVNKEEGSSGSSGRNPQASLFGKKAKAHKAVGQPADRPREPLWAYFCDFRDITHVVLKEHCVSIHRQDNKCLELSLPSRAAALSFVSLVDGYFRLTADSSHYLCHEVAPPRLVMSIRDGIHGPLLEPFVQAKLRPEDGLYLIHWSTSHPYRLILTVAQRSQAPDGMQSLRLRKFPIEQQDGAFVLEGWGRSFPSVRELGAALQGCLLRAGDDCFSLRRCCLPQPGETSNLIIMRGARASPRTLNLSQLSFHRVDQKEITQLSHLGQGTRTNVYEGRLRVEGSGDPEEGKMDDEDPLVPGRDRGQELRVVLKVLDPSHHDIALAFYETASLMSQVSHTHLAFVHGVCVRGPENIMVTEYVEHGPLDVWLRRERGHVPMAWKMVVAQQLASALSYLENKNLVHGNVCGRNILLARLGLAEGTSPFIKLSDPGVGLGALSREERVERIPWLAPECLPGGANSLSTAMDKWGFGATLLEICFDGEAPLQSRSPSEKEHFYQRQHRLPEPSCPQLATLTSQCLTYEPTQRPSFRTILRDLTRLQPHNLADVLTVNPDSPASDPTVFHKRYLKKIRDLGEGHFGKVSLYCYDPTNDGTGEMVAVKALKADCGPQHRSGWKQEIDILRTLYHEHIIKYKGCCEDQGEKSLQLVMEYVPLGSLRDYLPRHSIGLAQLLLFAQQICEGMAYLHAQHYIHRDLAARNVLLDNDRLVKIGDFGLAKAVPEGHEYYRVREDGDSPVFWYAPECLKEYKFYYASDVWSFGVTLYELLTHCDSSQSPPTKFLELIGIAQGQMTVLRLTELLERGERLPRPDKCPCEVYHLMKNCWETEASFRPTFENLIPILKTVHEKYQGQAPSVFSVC
RAF proto-oncogene serine/threonine-protein kinase (Homo sapiens), sequence (P04049 whole entry): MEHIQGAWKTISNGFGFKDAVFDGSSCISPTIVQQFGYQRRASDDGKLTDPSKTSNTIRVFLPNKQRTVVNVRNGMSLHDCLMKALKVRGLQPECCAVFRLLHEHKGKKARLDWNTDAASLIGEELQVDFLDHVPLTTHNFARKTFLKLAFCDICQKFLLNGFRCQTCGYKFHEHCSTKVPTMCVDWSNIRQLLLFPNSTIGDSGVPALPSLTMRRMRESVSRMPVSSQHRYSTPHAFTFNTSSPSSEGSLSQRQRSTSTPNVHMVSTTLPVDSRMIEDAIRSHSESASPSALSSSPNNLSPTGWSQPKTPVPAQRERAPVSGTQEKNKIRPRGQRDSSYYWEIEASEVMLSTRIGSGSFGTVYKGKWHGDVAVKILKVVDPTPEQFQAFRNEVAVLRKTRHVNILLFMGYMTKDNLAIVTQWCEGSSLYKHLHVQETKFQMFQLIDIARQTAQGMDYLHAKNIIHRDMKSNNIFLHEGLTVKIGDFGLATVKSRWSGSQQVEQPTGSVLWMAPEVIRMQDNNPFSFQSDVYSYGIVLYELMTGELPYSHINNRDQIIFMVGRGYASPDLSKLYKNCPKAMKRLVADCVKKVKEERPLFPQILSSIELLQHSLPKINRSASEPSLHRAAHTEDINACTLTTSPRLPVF
Serine/threonine-protein kinase B-raf (Homo sapiens), sequence (P15056 whole entry): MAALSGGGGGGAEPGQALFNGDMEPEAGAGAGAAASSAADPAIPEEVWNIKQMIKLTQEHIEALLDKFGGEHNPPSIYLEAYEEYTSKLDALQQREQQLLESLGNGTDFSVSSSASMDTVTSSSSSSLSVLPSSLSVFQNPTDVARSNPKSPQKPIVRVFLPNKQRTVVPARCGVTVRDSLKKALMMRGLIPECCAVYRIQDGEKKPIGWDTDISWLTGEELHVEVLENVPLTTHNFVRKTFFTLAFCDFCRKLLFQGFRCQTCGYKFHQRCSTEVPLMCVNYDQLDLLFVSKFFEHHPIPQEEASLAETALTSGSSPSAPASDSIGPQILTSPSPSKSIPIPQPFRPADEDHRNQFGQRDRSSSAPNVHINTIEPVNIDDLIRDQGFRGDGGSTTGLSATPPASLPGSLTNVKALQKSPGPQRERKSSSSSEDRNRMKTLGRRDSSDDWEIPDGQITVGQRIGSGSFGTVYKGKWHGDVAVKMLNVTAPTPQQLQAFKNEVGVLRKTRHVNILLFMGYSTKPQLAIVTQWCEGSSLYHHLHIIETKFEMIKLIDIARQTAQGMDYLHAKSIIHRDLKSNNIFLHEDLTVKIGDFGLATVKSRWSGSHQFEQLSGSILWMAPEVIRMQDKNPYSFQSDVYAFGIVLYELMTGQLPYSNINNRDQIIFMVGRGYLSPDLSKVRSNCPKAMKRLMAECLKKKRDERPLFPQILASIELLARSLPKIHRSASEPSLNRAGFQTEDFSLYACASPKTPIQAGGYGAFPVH
Serine/threonine-protein kinase B-raf (Homo sapiens), P15056 [V600E], sequence (P15056 whole entry V600E): as the sequence (P15056 whole entry) above, with V600E counted along it

`COc1cc2ncn(-c3cc(OCc4ccccc4C(F)(F)F)c(C(C)=O)s3)c2cc1OC`: the inhibition in [1] was found to be 0.4%; in test [2], 3.6%; in test [3], 6.26%; in test [4], 1.7%; in test [5], 1.67%; in test [6], 1.77%. Moreover, the inhibition was 5.32% in test [7]; 1.44% in test [8]; -0.07% in test [9]; 1.52% in test [10]; 2.25% in [11]; 2.59% in [12]. The inhibition in test [13] was 6.19%; in [14], -0.08%; in test [15], -3.94%; in test [16] it was 5.13%; in test [17] it was 5.83%; in test [18] it was 4.21%. In addition, the values for the inhibition in [19] and in test [20] were 4.4% and -0.73%, respectively.

With `c1ccc(Oc2ccc(Nc3ncc(-c4ccccc4)o3)cc2)cc1`, the inhibition in test [1] was 3.31%; in test [2], 1.2%; in test [3] it was 4.81%; in [4] it was 1.53%; in test [5], 4.46%; in test [6], 2.44%. The inhibition in test [7] was 13.3%; in test [8] it was 0.51%; in test [9], -0.96%; in [10], 2.18%; in test [11], 1.97%; in [12], 0.58%. Also, the inhibition is -0.25% in test [13]; 1.43% in test [14]; 0.91% in [15]; 1.29% in test [16]; 1.47% in [17]; 2.23% in test [18]. The inhibition was found to be 1.97% in [19] and 0.01% in [20].

As for `Fc1ccc(-c2ncn(C3CCNCC3)c2-c2ccnc(Oc3ccc(F)c(F)c3)n2)cc1`, the inhibition is -4.24% in test [1]; 2.76% in [2]; 3.69% in test [3]; 0.45% in test [4]; 4.56% in test [5]; -1.09% in test [6]. Moreover, the inhibition is 4.18% in test [7]; -2.41% in [8]; -5.44% in test [9]; 1.82% in test [10]; 1.35% in test [11]; 2.3% in test [12]. The inhibition was 0.42% in [13]; -5.04% in test [14]; -3.78% in test [15]; 6.07% in test [16]; 6.2% in test [17]; 4.48% in [18]. Besides, the inhibition in [19] was 4.06%; in [20] it was -1.78%.

Turning to `CCc1cccc(CC)c1/C=C/c1cncc(C(=O)NC)c1`, the inhibition in test [1] stood at 0.35%; in test [2] it was 3.25%; in [3], 11.7%; in test [4], 4.96%; in [5], 2.13%; in [6], 2.07%. For the same molecule, the inhibition in test [7] is 4.49%; in test [8], 2.46%; in [9] it was -3.91%; in test [10] it was 1.2%; in test [11] it was 2.78%; in [12] it was 3.04%. For the same molecule, the inhibition in [13] is -1.48%; in test [14], 0.45%; in test [15], 0.77%; in test [16], 3.23%; in [17], 2.6%; in test [18], 2.71%. In addition, the inhibition came out at 2.87% in test [19] and 5.4% in test [20].

For `NS(=O)(=O)c1ccc(N/N=C2\C(=O)Nc3ccc(C(=O)NCCCn4ccnc4)cc32)cc1`, the inhibition in test [1] amounted to 2.46%; in test [2] it was 5.97%; in [3], 13.4%; in [4], 0.63%; in [5] it was 5.48%; in [6] it was 3.35%. Moreover, the inhibition in [7] was 18.5%; in [8] it was 2.34%; in test [9], -1.72%; in [10] it was 4.1%; in test [11] it was 9.93%; in test [12] it was 5.35%. The inhibition in test [13] was determined as 24.1%; in test [14], 0.31%; in test [15], 8.11%; in [16], 10.7%; in [17], 38.4%; in test [18], 11.3%. The inhibition in [19] is 38.9%; in test [20], 5.92%.

For the molecule `COc1cc2ncn(-c3cc(OCCc4ccccc4)c(C(N)=O)s3)c2cc1OC`, the inhibition in test [1] is 2%; in [2], -0.62%; in test [3], 7.7%; in test [4] it was 1.49%; in [5], 4.71%; in test [6], 0.81%. For the same molecule, the inhibition in test [7] was 7.46%; in test [8], 0.74%; in [9], -2.99%; in test [10] it was 0.78%; in [11] it was 0.83%; in [12], 1.03%. The inhibition in [13] was 4.7%; in test [14] it was 0.43%; in test [15] it was 0.59%; in test [16], 3.24%; in [17], 3.36%; in test [18], 3.25%. Also, the inhibition was 3.42% in [19] and 0.38% in test [20].
